Drawing on PubChem BioAssay AID1063 (University of Pittsburgh Molecular Library Screening Center, 2008), this text covers inhibition for 94 compounds.

In all, about 200,000 compounds went through this assay and about 18,000 (9%) were called active. Rule as the data show it: active = inhibition above about 50%; inactive = the rest. The entries come from a sample that favours actives as a whole.

This assay is described as follows: antileishmanial activity against promastigotes – primary screen (AID 1063).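 Also: promastigotes grown with compound for 44 hours at 28 °C.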 To be noted: Leishmania major promastigotes, resazurin fluorescence viability; at 10 µM; stronger effect = higher value.
Turning to `CCC(=O)c1ccc(OCC(O)Cn2nc(C)c(C(C)=O)c2C)cc1` (centres undefined), the inhibition is -1.66% (inactive).

Consider `CCOC(=O)CSc1nnc(-c2ccc([N+](=O)[O-])cc2)o1`, for which the inhibition is -7% (inactive).

Regarding `O=C(/C=C/c1ccc(OCc2c(F)cccc2Cl)cc1)N1CCOCC1`, the inhibition is 35.5% (inactive).

For the compound `COCCNC(=S)Nc1cc(S(=O)(=O)N2CCOCC2)ccc1N1CCCCC1`, the inhibition is -2.67% (inactive).

With `O=C1c2cccc3c([N+](=O)[O-])ccc(c23)C(=O)N1CC1CCCO1` (centres undefined), the inhibition is 101% (active).

Turning to `CCOC(=O)Cn1c(=O)oc2cc(S(=O)(=O)NCC3CCCO3)ccc21` (centres undefined), the inhibition is -5.87% (inactive).

For `CN(C)c1ccc(CNC23CN4CN(CN(C4)C2)C3)cc1`, the inhibition was -1.82% (inactive).

`CCn1cc(C(=O)Nc2cc(C)ccc2C)c(=O)c2ccc(C)nc21`: the inhibition was 1.39% (inactive).

In the case of `Cc1c(C(=O)CN2CCOCC2)[nH]c2ccccc12`, the inhibition is -3.24% (inactive).

`CC(NC(=O)COC(=O)c1cc(=O)[nH]c2ccccc12)c1ccccc1` (centres undefined): the inhibition was -4.71% (inactive).

Consider `c1ccc2cc3c(NCCN4CCOCC4)ccnc3cc2c1`, for which the inhibition is 100% (active).

Regarding `CC(C)n1c(=O)[nH]c2cc(C(=O)Nc3ccccc3)ccc21`, the inhibition is -2.18% (inactive).

Take `N#Cc1ccc(-c2ccc(F)cc2)nc1Sc1ccccc1`: the inhibition was -13% (inactive).

Consider `O=C(Cc1ccc(F)cc1)N1CCN=C1SCc1cccc([N+](=O)[O-])c1`, for which the inhibition is 46.3% (inactive).

With `O=C(O)/C=C\C(=O)Nc1ccc(OCc2ccccc2)cc1`, the inhibition is -4.77% (inactive).

In the case of `COc1ccccc1N1CCN(C(=O)c2ccc(Cl)c(S(=O)(=O)N3CCCC3)c2)CC1`, the inhibition is 1.35% (inactive).

As to `CCOC(=O)C1CCN(C(=O)C2(NC(=O)Nc3cccc(F)c3)CCCCC2)CC1`, the inhibition is -15.2% (inactive).

As for `CCc1ccc(Nc2nnc(SCC(=O)c3ccc4c(c3)NC(=O)CO4)s2)cc1`, the inhibition was -5.5% (inactive).

`O=C(Nc1ccc([N+](=O)[O-])cc1)C1CC12CCC2` (centres undefined): the inhibition is 2.36% (inactive).

With `CCOC(=O)C(=Cc1ccccc1OC)C(=O)OCC`, the inhibition is 53.7% (active).

On to `Cn1c(-c2sc3cc(C(F)(F)F)cnc3c2-c2ccccc2)n[nH]c1=S`, for which the inhibition is 84.1% (active).

Take `Cc1cc(C)c2nc3nc(C)cc(C)c3c(N)c2c1`: the inhibition was 100% (active).

Turning to `Cc1ccc(CCCOC(=O)C[N+]2(C)CCCCC2)cc1`, the inhibition was -3.49% (inactive).

Take `Cc1cc(NS(=O)(=O)c2ccc(NC(=S)NC(=O)c3ccc(F)cc3Cl)cc2)no1`: the inhibition was 48.3% (inactive).

Regarding `COc1cc(/C=C/C2=CC(C)(C)NC(=S)N2)cc(OC)c1OC`, the inhibition was 0.1% (inactive).

`Cc1ccc(S(=O)(=O)CC(=O)Nc2c(C)n(C)n(-c3ccccc3)c2=O)cc1`: the inhibition was 2.54% (inactive).

In the case of `O=C(CSc1ccccc1)Nc1cc(Cl)ccc1Oc1ccccc1`, the inhibition was 14.8% (inactive).

`COc1ccccc1N1CCN(CC(=O)NCCc2ccc(S(N)(=O)=O)cc2)CC1`: the inhibition was -5.9% (inactive).

As to `Nc1ccc(C(=O)NCc2ccccc2)cc1`, the inhibition is -6.94% (inactive).

For `O=C(O)CCCc1ccccc1`, the inhibition was -5.59% (inactive).

Consider `CC(=O)NC(=S)NNC(=O)c1ccc(Br)cc1`, for which the inhibition is -4.54% (inactive).

Take `CC(OC(=O)CCc1nc(=O)c2ccccc2n1C)C(=O)NCc1ccc2c(c1)OCO2` (centres undefined): the inhibition was -3.8% (inactive).

For `Cc1ccc(NC(=O)CSc2nc(CSc3ccc(C)cc3)cc(=O)[nH]2)cc1`, the inhibition is -2.59% (inactive).

For the compound `O=C(NC1CCCCCC1)c1cccnc1Sc1ccc(Cl)cc1`, the inhibition is -4.38% (inactive).

For `COc1ccc(-c2cc(C(F)(F)F)nc(SCC(=O)Nc3ccc4c(c3)OCO4)n2)cc1OC`, the inhibition is 0.67% (inactive).

As to `C=CCOC(=O)C1=C[C@@H](c2ccccc2)C[C@@H](OCc2ccc(CO)cc2)O1`, the inhibition is 13.8% (inactive).

Regarding `COc1ccccc1-n1ccnc1SCC(=O)NC(C)(C)C`, the inhibition was -1.52% (inactive).

On to `C#CCNC(=O)C1=C[C@@H](c2ccccc2)[C@H](CCCO)[C@@H](OCC)O1`, for which the inhibition is -3.12% (inactive).

In the case of `O=C(Nc1ccc2nc3n(c(=O)c2c1)CCCCC3)c1ccccc1Cl`, the inhibition is 0.22% (inactive).

With `CCCCN(CC)CCCNC(=O)c1ccc(CSc2nc3ccncc3[nH]2)cc1`, the inhibition is -5.43% (inactive).

As to `CCOc1ccc(-n2c(O)c(/C=N/Nc3nnc(C)c(=O)[nH]3)c3ccccc3c2=O)cc1`, the inhibition is 3.53% (inactive).

Consider `O=C(CN1CCN(c2ccc(F)cc2)CC1)Nc1cccc(C(F)(F)F)c1`, for which the inhibition is -7.62% (inactive).

Consider `CCn1c(COc2c(C)cccc2C)nnc1SCc1nc2ccccc2c(=O)[nH]1`, for which the inhibition was 4.15% (inactive).

As for `COc1ccc(CCN(C)CCN2C(=O)c3ccccc3C2=O)cc1OC`, the inhibition was -2.69% (inactive).

As for `CC(C)CC(=O)NC(=S)NNC(=O)c1cccc([N+](=O)[O-])c1`, the inhibition is 7% (inactive).

Take `CC(CC(=O)O)C(=O)c1ccc(Cl)c([N+](=O)[O-])c1` (centres undefined): the inhibition is -1.01% (inactive).

For the compound `CCOC(=O)N1CCN(C(=S)Nc2ccc(C)cc2C)CC1`, the inhibition was -7.01% (inactive).

Take `O=C1CCC(CCC(=O)N2CCCC(C(=O)c3ccc(Cl)cc3)C2)=NN1` (centres undefined): the inhibition is -5.05% (inactive).

Consider `C=CCn1c(=NC(=O)c2cccs2)sc2cc(NC(C)=O)ccc21`, for which the inhibition is 9.06% (inactive).

Regarding `O=C(NCc1ccc2c(c1)OCO2)c1ccc2c(c1)C(=O)N(CC1CCCO1)C2=O` (centres undefined), the inhibition is -1.97% (inactive).

Take `COCCOC(=O)C1=C(C)Nc2nc(C)nn2C1c1ccccc1` (centres undefined): the inhibition is 1.25% (inactive).

For the compound `CN(C)C(CNC(=O)c1cccc(C#N)c1)c1ccco1` (centres undefined), the inhibition is 3.86% (inactive).

Take `O=C(CSc1ccc(C(F)(F)F)cc1[N+](=O)[O-])NCCOc1ccccc1`: the inhibition was -4.83% (inactive).

For the compound `CCOC(=O)C1=C(C)NC(C)=C(C(=O)OCC)C1c1ccccn1`, the inhibition is 8.25% (inactive).

Take `CN(C(=O)CSc1nncc2ccccc12)C1CCCCC1`: the inhibition was 0.99% (inactive).

Regarding `CCOCCCNC(=S)N1CCC(NC(=O)C2CCCCC2)CC1`, the inhibition is -5.68% (inactive).

For the compound `COc1ccc([N+](=O)[O-])cc1NC(=O)COC(=O)/C=C/c1ccco1`, the inhibition is -8.41% (inactive).

Turning to `Cc1cccc(C2c3[nH]c4ccccc4c3CCN2C(=O)c2cc(-c3cccn3C)n[nH]2)n1` (centres undefined), the inhibition was 70.9% (active).

Take `CN(C)CCNC(=O)/C(=C/c1cccc([N+](=O)[O-])c1)NC(=O)c1ccccc1`: the inhibition was 68.3% (active).

Consider `COc1ccc2ccccc2c1CNCc1ccccn1`, for which the inhibition is 52.1% (active).

Take `Cc1ccc(/C=N/NC(=O)COc2ccccc2-c2ccccc2)cc1`: the inhibition is 4.74% (inactive).

`COc1ccc(CS(=O)/C(Cl)=C(/Cl)C(=O)Nc2ccc(OC)nc2)cc1` (centres undefined): the inhibition was 101% (active).

With `CCOC(=O)C1(CC2CCCCO2)CCN(Cc2nc(-c3cccs3)oc2C)CC1` (centres undefined), the inhibition was 19.6% (inactive).

Take `O=C(Nc1ccc(F)c([N+](=O)[O-])c1)C1CC(=O)N(Cc2ccccc2)C1` (centres undefined): the inhibition was 8.12% (inactive).

For the compound `O=C(CN1CCN(c2ccc(O)cc2)CC1)NC1CCCc2ccccc21` (centres undefined), the inhibition is 94.5% (active).

In the case of `COc1ccc(O)c(C(=O)c2cnc3onc(C(C)C)c3c2)c1`, the inhibition is -0.73% (inactive).

On to `CC(=O)Nc1ccc(/C(C)=N/NC(=O)CN(c2ccccc2Br)S(C)(=O)=O)cc1`, for which the inhibition was 50.5% (active).

With `O=C(NCc1ccccc1)C1=C[C@@H](C2CCCCC2)C[C@@H](OCc2ccc(CO)cc2)O1`, the inhibition is 50.2% (active).

In the case of `O=C(CSc1nnc(-c2ccncc2)o1)NCc1ccc(Cl)cc1`, the inhibition is -6.74% (inactive).

Regarding `O=C(CCN1CCN(C/C=C/c2ccccc2)CC1)Nc1cccc(F)c1`, the inhibition is 90.8% (active).

Take `CC(C)(C)c1ccc(/C=C/C(=O)NC2CCS(=O)(=O)C2)cc1` (centres undefined): the inhibition was 0.12% (inactive).

Take `NS(=O)(=O)c1ccc(NC(=O)COC(=O)c2ccco2)cc1`: the inhibition was 0.53% (inactive).

On to `CCNC(=S)Nc1ccc(OC(F)(F)F)cc1`, for which the inhibition is -1.95% (inactive).

As to `COc1ccc(Oc2c(Cl)cnn(-c3ccccc3)c2=O)cc1`, the inhibition was 59.1% (active).

On to `Cc1cc(NC(C)C)n2c(nc3ccccc32)c1C#N`, for which the inhibition was 0.11% (inactive).

Turning to `C=CCNc1nnc(SCC(=O)N2CCCCC2)c2ccccc12`, the inhibition is 54.3% (active).

For `O=C(Cc1ccccc1)N1CCN(S(=O)(=O)c2ccc([N+](=O)[O-])cc2)CC1`, the inhibition is 5.24% (inactive).

On to `Cc1nn(CC(=O)Nc2ccc(N(C)C)cc2)c(C)c1[N+](=O)[O-]`, for which the inhibition was 0.03% (inactive).

As for `COC(=O)CSc1nccc(-c2cccs2)n1`, the inhibition is 1.92% (inactive).

On to `Brc1ccc(C2CC(c3ccccc3)=Nc3ccccc3N2)cc1` (centres undefined), for which the inhibition is 27.2% (inactive).

In the case of `CCC(C)(C)NC(=O)/C=C/c1cc(OC)c(OC)c(S(=O)(=O)N2CCc3ccccc32)c1`, the inhibition was -8.31% (inactive).

`O=C(CN1C(=O)C2C3C=CC(C3)C2C1=O)Nc1nc(-c2ccccn2)cs1` (centres undefined): the inhibition is 97.2% (active).

As for `CC1Cc2ccccc2N1C(=O)CSc1nnc(C2CC2)n1C` (centres undefined), the inhibition was 14.8% (inactive).

Turning to `O=C(CCN1CCCCC1)N=Nc1c(O)[nH]c2ccccc12`, the inhibition is 11.4% (inactive).

Take `CC1Cc2ccccc2N1C1=CC(=O)CC(C)(C)C1` (centres undefined): the inhibition is 7.71% (inactive).

For `OCCNCCOc1ccc(Cl)c(Cl)c1`, the inhibition was 78.9% (active).

`CCC1(CC)NC(=O)N(Cc2nc3ccccc3s2)C1=O`: the inhibition is -8.89% (inactive).

Regarding `Cc1ccc(OCCCCN2CCCCC2)c(Br)c1`, the inhibition is 97.8% (active).

For the compound `Cc1ccc2c(=O)oc(N(C)C)nc2c1`, the inhibition was 7.03% (inactive).

`Cc1ccc(NC(=O)CC(=O)Nc2ccc(C)cc2)cc1`: the inhibition is -5.48% (inactive).

With `Cc1ccc(NC(=O)CCN2CCc3ccccc3C2)cc1`, the inhibition was 5.9% (inactive).

With `COc1cc(CN(C)Cc2nc3cc(C(F)(F)F)ccc3c(=O)[nH]2)ccc1OC(F)F`, the inhibition was 8.36% (inactive).

For `CCOC(=O)N1CCN(C(=O)Cn2cnc3ccccc3c2=O)CC1`, the inhibition is -4.19% (inactive).

For `Cn1c(=O)c2c(ncn2CC(=O)N/N=C/c2cn[nH]c2-c2ccc(F)cc2)n(C)c1=O`, the inhibition is -7.31% (inactive).
